Measured values reported in PubChem BioAssay AID1159580 (chemical genetic matrix, 2015).
“And” between values parts separate entries of the source, which are not always exact repeats. Equal values may be shown once. Screen size: about 5,500 compounds; about 2,000 (36%) were called active. Inconclusive results (about 18%) are left out. No stated cut-off is given here; in the data, active means normalized growth mostly below about 0.91 (no sharp cut-off); inconclusive means no clear call, values can overlap the other calls; inactive means mostly above about 0.92. The list shows a part of the results.

Test: chemical genetic growth profiling, strain panel (AID 1159580);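 further: tested at 20 µM; growth read once vehicle control cultures reached saturation at 30 °C; 1 = growth at the plate median or of vehicle wells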
Details: S. cerevisiae deletion strains, growth OD

Measured: normalized growth

O=c1cc(-c2ccc(O)cc2)oc2cc(O[C@@H]3O[C@H](CO)[C@@H](O)[C@H](O)[C@H]3O)cc(O)c12
inactive: locus YAL021C, strain ccr4, stronger effect = lower value 0.975 | locus YAL026C, strain drs2, stronger effect = lower value 1.02 | locus YAL030W, strain snc1, stronger effect = lower value 1.01 | locus YBL061C, strain skt5, stronger effect = lower value 1.01 | locus YBR009C, strain hhf1, stronger effect = lower value 0.995 | locus YBR021W, strain FUR4, stronger effect = lower value 0.953 | locus YBR023C, strain chs3, stronger effect = lower value 0.995 | locus YBR171W, strain sec66, stronger effect = lower value 1.02 | locus YBR229C, strain ROT2, stronger effect = lower value 0.983 | locus YBR231C, strain swc5, stronger effect = lower value 1.04 | locus YBR279W, strain paf1, stronger effect = lower value 1 | locus YCL011C, strain gbp2, stronger effect = lower value 0.992 | locus YCL016C, strain dcc1, stronger effect = lower value 0.983 | locus YCL029C, strain bik1, stronger effect = lower value 0.973 | locus YCL069W, strain vba3, stronger effect = lower value 1 | locus YCR088W, strain abp1, stronger effect = lower value 1 | locus YDL005C, strain med2, stronger effect = lower value 1.03 | locus YDL035C, strain GPR1, stronger effect = lower value 0.999 | locus YDL040C, strain nat1, stronger effect = lower value 0.998 | locus YDL074C, strain BRE1, stronger effect = lower value 0.974 | locus YDL101C, strain DUN1, stronger effect = lower value 0.986 | locus YDL185W, strain tfp1, stronger effect = lower value 0.968 | locus YDL192W, strain arf1, stronger effect = lower value 0.976 | locus YDR001C, strain nth1, stronger effect = lower value 1.01 | locus YDR069C, strain doa4, stronger effect = lower value 1.01 | locus YDR101C, strain arx1, stronger effect = lower value 0.981 | locus YDR137W, strain rgp1, stronger effect = lower value 1.01 | locus YDR150W, strain NUM1, stronger effect = lower value 0.988 | locus YDR159W, strain sac3, stronger effect = lower value 1.06 | locus YDR162C, strain NBP2, stronger effect = lower value 1.02 | locus YDR195W, strain ref2 1.01 | locus YDR297W, strain sur2, stronger effect = lower value 1.02 | locus YDR318W, strain mcm21, stronger effect = lower value 0.986 | locus YDR334W, strain swr1, stronger effect = lower value 1.01 | locus YDR335W, strain msn5, stronger effect = lower value 1 | locus YDR388W, stronger effect = lower value 0.973 | locus YDR392W, strain spt3, stronger effect = lower value 0.935 | locus YDR502C, strain sam2, stronger effect = lower value 0.982 | locus YEL003W, strain gim4, stronger effect = lower value 1.02 | locus YEL037C, strain rad23, stronger effect = lower value 1.01 | locus YEL061C, strain CIN8 (second series), stronger effect = lower value 1 | locus YEL061C, strain CIN8, stronger effect = lower value 0.99 | locus YER015W, strain faa2, stronger effect = lower value 0.993 | locus YER016W, strain bim1, stronger effect = lower value 1.01 | locus YER110C, stronger effect = lower value 0.995 | locus YER111C, strain swi4, stronger effect = lower value 1.01 | locus YER155C, strain BEM2 (second series), stronger effect = lower value 1.05 | locus YER155C, strain BEM2, stronger effect = lower value 0.98 | locus YER167W, strain BCK2, stronger effect = lower value 0.967 | locus YFR010W, strain ubp6, stronger effect = lower value 1.02 | locus YGL078C, strain dbp3, stronger effect = lower value 0.984 | locus YGL086W, strain mad1, stronger effect = lower value 0.978 | locus YGL167C, strain pmr1, stronger effect = lower value 1 | locus YGL173C, strain kem1, stronger effect = lower value 1.03 | locus YGL227W, strain vid30, stronger effect = lower value 1.01 | locus YGL240W, strain doc1, stronger effect = lower value 1.02 | locus YGL248W, strain PDE1, stronger effect = lower value 1 | locus YGL253W, strain hxk2, stronger effect = lower value 1.01 | locus YGR078C, strain PAC10, stronger effect = lower value 0.999 | locus YGR135W, strain pre9, stronger effect = lower value 0.973 | locus YGR252W, strain gcn5, stronger effect = lower value 0.974 | locus YHR013C, strain ard1, stronger effect = lower value 0.994 | locus YHR027C, strain rpn1, stronger effect = lower value 1.01 | locus YHR030C, strain SLT2, stronger effect = lower value 0.986 and 1.05 | locus YHR079C, strain IRE1 (second series), stronger effect = lower value 0.971 | locus YHR079C, strain IRE1, stronger effect = lower value 1.03 | locus YHR094C, strain hxt1, stronger effect = lower value 0.972 | locus YHR129C, strain ARP1, stronger effect = lower value 0.988 | locus YHR142W, strain chs7, stronger effect = lower value 1 | locus YHR200W, strain rpn10, stronger effect = lower value 0.957 | locus YIL066C, strain RNR3, stronger effect = lower value 0.979 | locus YIL073C, strain SPO22, stronger effect = lower value 0.969 | locus YIL125W, strain kgd1, stronger effect = lower value 0.974 | locus YIR030C, strain dcg1, stronger effect = lower value 0.987 | locus YJL092W, strain hpr5, stronger effect = lower value 1 | locus YJL095W, strain BCK1 (second series), stronger effect = lower value 1.02 | locus YJL095W, strain BCK1, stronger effect = lower value 1.02 | locus YJL115W, strain asf1, stronger effect = lower value 1.01 | locus YJL129C, strain trk1, stronger effect = lower value 1 | locus YJL134W, strain LCB3, stronger effect = lower value 0.983 | locus YJL154C, strain vps35, stronger effect = lower value 1.01 | locus YJL164C, strain tpk1, stronger effect = lower value 0.979 | locus YJL166W, strain qcr8, stronger effect = lower value 1.01 | locus YJL168C, strain set2, stronger effect = lower value 0.995 | locus YJL187C, strain SWE1 (second series), stronger effect = lower value 0.998 | locus YJR043C, strain POL32, stronger effect = lower value 0.995 | locus YJR066W, strain TOR1, stronger effect = lower value 0.998
